Measured values from ChEMBL document CHEMBL3988442, “University of Dundee, Small-Polar-MMV Screening Library” (2021).

Tests used:
[1] = molecular target: T1, Aspartate--tRNA(Asp/Asn) ligase (Mycobacterium tuberculosis (strain ATCC 25618 / H37Rv)) (UniProt P9WFW3); experiment: Assay for Asp RNA synthetase-1 from Mycobacterium tuberculosis; type: functional; parameters: scale not given: direction of the effect not stated beside the values; details: 30 µM; note: in the data most compounds retested in dose-response had high values
T1 sequence (whole entry): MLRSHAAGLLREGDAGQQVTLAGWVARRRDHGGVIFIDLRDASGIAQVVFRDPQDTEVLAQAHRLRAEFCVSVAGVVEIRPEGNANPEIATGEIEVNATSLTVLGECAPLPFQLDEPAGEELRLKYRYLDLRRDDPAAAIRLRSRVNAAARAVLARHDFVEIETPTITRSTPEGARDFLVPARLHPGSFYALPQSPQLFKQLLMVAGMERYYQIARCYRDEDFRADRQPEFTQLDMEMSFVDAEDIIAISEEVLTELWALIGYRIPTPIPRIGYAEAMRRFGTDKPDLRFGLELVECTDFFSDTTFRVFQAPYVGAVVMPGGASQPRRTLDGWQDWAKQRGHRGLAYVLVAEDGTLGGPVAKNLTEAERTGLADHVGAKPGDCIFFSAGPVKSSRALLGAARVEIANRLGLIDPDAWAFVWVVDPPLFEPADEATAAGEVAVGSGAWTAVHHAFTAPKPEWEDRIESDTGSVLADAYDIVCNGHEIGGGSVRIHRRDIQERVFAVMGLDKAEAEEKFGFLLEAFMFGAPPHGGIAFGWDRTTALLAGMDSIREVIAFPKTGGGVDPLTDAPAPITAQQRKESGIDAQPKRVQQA

[2] = molecular target: Shiga toxin 2 (Escherichia coli O157:H7) (UniProt P09385+P09386); experiment: E. coli 0.157:H7 Shiga Toxin SOP - stx2 screening assay; type: functional; parameters: scale not given: direction of the effect not stated beside the values; details: 30 µM

| SMILES | Percent Effect [1] | Percent Effect [2] |
| --- | --- | --- |
| Cc1cccc2c1cnn2CCC(=O)NCC(=O)N(C)C | -1.19% | -22.2% |
| COCCNc1nc(C2CCCC2)nc2c1CCNCC2 | 2.87% | -36.8% |
| Cc1cnn(CC2CCCCN2CC(=O)NCc2ccccn2)c1 (centres undefined) | -0.659% | 0.25% |
| Cc1ccc(C(=O)N2CCC3(CC2)CC(N2CCCC2)C3)cc1 | 0.137% | -9.41% |
| Cc1cccc2nc(C(=O)N3CCC(Nc4cccnn4)CC3)cn12 | -1.93% | 8.8% |
| Cc1ncc(CN2Cc3ccccc3O[C@]3(CC[C@H](CO)CC3)C2)cn1 | 0.551% | 18.1% |
| O=C(c1cccc(=O)[nH]1)N(Cc1ccsc1)CC1CCCO1 (centres undefined) | 0.0781% | -11.1% |
| CC(C)S(=O)(=O)NCC1CCCN(C(=O)c2ccc3c(c2)OCCO3)C1 (centres undefined) | 6.79% | -18.1% |
| CC(C)c1cc(N2CCC(N)CC2)n2nccc2n1 | -0.232% | 19.8% |
| O=C(CC1CC1)NCc1cn2c(n1)CN(C(=O)c1cccnc1)CC2 | 3.04% | -29.1% |
| Cc1nc(C)c(CC(=O)Nc2nnc(C)s2)c(=O)[nH]1 | -2.12% | 19% |
| Cc1noc(C)c1CN1CC[C@@H](OCC2CC2)[C@@H](Cc2ccccc2)C1 | 0.779% | 16% |
| COCCN(C)C(=O)c1ccc(OC)cc1O | 0.638% | -28.1% |
| CC(C)NC(=O)Cn1cc(-c2ccccc2)cn1 | -0.189% | 2.98% |
| Cc1cn2c(n1)CCC(NC(=O)c1c[nH]c(C)n1)C2 (centres undefined) | -7.1% | 14.6% |
| Cc1ccc(N2CCCC(NCC(=O)NC3CCOCC3)C2)nn1 (centres undefined) | 5.08% | -27.9% |
| O=C1NC2(CCN(C(=O)Cc3ccsc3)CC2)CC1c1ccncc1 (centres undefined) | 1.5% | -5.98% |
